KCNH2 3.1 block = inhibitors of human KCNH2 3.1 potassium channel isoform. U2OS KCNH2 3.1, thallium flux FluxOr; active compounds read low. activity change, % (tested at about 1.8 µM). hit rate 0.95% among 340,000;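 active = maximum activity change below -70%; inconclusive = maximum activity change from -70% to -50%; inactive = maximum activity change above -50%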;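 also: thallium influx rate constant from kinetic fluorescence after stimulation buffer; % is scaled to controls: 0 for no effect and ±100 for the full control effect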
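Measured as rate of thallium-driven FluxOr signal in transduced U2OS cells carrying the 3.1 channel, read kinetically for 2 min upon stimulation; values are rate constants scaled to DMSO control wells.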
ClpP mod = qHTS Assay for Activators of ClpP. ATP-dependent Clp protease proteolytic subunit (Bacillus subtilis (strain 168)), P80244. AID 651965, 2013. hit rate 1.9% among 340,000. Potency, µM (highest dose often 57.5 µM), for inactives: at the highest dose activity change, negative = active. purified B. subtilis ClpP, FRET peptide cleavage, 20 min; active = well fitted falling curve with a large enough effect; inconclusive = small, poorly fitted or top-dose-only effect; inactive = no such curve, though single readings can be large or run the other way; also: potency is read from the fitted curve at half-maximal effect; the source files actives as falling curves though it sought activators and does not explain the sign; nearly all actives have a fitted effect of over 65% in size
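Purified B. subtilis ClpP, 10 microg/mL final in Tris/HCl pH8 with KCl, BSA, glycerol and Tween-20, cleaved an Abz/nitrotyrosine-quenched decapeptide. Fluorescence (ex 320, em 430) was read at 0 and 20 min at room temperature. Delta was normalized to 5.8 microM ADEP and DMSO/no-enzyme controls.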
LDHA inh = blocks human lactate dehydrogenase A; P00338; purified LDHA, NADH/diaphorase-resazurin fluorescence; active compounds read low; activity change, % (values are at about 110 or 230 µM); hit rate 0.15% among 480,000; AID 1347041; in the data active = activity change below about -30%; inconclusive = mostly about -25% to -30%;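 also: plate controls were DMSO wells for no effect and wells without enzyme for full effect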
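Enzyme activity of human lactate dehydrogenase 5 (2 nM; 0.06 mM NADH, 0.2 mM pyruvate, 5 min, RT) is measured via a resazurin/diaphorase fluorescence readout of residual NADH.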
Chronic BCR inh = chronic active BCR signaling inhibition; AID 493014; Potency, µM (series often up to 46.1 µM), for the others: top-dose activity change, negative = inhibition, actives largely listed as inhibitors; hit rate 0.05% among 340,000; ABC-DLBCL IkBa-CBG/CBR reporter, luminescence ratio, 4 h; active = well fitted inhibition curve with a large enough effect in the signal ratio, with a control signal flat, not every such curve was filed as active; inconclusive = small, poorly fitted or top-dose-only effect, or effect the other way, or a change in a side signal; the % refers to the signal ratio;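 also: potency is read from the fitted curve at half-maximal effect; plate controls were basal doxycycline-induced cells for no effect and cells given 10 µM MG132 for full effect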
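Compounds up to 46 uM were incubated four hours with TMD8 cells whose green CBG68 luciferase is fused to IkappaBalpha; red CBR luminescence normalised the signal, and concentration-effect curves were fitted to fusion, red and ratio data.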
ALOX12 inh = blocks human arachidonate 12S-lipoxygenase | purified 12hLO, xylenol orange hydroperoxide absorbance | P18054 | AID 1671190 | Potency, µM (highest dose often 108 µM), inactives show at the top dose activity change, negative = inhibition, actives largely listed as inhibitors | hit rate 1.1% among 580,000; active = well fitted inhibition curve with a large enough effect; inconclusive = small, poorly fitted or top-dose-only effect, or another doubt; inactive = no such curve, though single readings can be large or run the other way; also: potency is read from the fitted curve at half-maximal effect; % is scaled to controls: 0 for no effect and ±100 for the full control effect
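Hydroperoxide product was detected by ferrous iron/xylenol orange as the 573 to 405 nm absorbance ratio. Arachidonic acid at 40 uM (final) was turned over for 30 min at room temperature by 150 nM human 12hLO, pH 7.0 Hepes buffer, after 15 min compound preincubation.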
KCNH2 WT inh = inhibitors of human wildtype KCNH2 potassium channel; hit rate 0.37% among 340,000; U2OS, BacMam KCNH2, thallium flux FluxOr; active compounds read low; Q12809; activity change, % at 1.84 µM;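 active = maximum activity change below -70%; inconclusive = maximum activity change between -70% and -50%; inactive = maximum activity change above -50%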; also: % is scaled to controls: 0 for no effect and ±100 for the full control effect
Target sequence (Q12809 whole entry, looked up): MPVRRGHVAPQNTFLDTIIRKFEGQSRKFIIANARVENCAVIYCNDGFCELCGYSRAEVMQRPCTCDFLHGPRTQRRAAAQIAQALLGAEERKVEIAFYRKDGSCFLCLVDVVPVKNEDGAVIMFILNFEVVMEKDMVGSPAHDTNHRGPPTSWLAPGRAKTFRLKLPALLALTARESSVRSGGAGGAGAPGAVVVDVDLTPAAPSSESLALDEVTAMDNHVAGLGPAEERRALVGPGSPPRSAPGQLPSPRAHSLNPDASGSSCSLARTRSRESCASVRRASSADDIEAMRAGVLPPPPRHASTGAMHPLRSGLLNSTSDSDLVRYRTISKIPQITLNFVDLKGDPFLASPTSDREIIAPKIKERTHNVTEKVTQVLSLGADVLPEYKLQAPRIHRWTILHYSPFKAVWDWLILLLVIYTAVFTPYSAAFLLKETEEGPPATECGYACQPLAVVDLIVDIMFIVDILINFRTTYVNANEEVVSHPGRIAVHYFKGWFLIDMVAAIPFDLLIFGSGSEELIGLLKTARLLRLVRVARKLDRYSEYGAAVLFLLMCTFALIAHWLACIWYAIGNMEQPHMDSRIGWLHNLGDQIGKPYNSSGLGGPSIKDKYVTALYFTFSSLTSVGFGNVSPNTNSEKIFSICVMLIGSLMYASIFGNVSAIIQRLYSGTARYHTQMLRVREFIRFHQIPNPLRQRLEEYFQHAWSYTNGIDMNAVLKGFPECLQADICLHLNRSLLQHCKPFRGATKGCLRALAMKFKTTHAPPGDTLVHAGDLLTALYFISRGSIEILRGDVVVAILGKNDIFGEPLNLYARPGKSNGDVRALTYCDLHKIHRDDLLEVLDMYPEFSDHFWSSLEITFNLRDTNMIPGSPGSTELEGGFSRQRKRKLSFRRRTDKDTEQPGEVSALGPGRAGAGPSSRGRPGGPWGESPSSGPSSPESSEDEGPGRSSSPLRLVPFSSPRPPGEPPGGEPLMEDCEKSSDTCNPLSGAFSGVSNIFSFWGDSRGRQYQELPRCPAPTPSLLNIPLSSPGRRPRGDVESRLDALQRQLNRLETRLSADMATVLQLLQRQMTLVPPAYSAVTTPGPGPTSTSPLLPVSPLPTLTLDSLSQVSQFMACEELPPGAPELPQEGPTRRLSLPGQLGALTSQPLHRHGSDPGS
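U2OS cells were transduced with wild-type KCNH2 virus (2.03 x 10^8 / mL) for 4 h at room temperature, then cultured overnight at 37 C. Thallium flux was read with FluxOr dye. Rate constants were normalized to DMSO controls.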
Starred values were filed as active, the others as inactive; ? = inconclusive; / = not tested or not shown; ! = not confirmed by another sample; [ ] = dose if it differs, or a comment. Sampled rows, rich in hits. Any-hit rate of the full collection: about 3%.

SMILES	KCNH2 3.1 block	ClpP mod	LDHA inh	Chronic BCR inh	ALOX12 inh	KCNH2 WT inh
N#Cc1c(-c2ccco2)c2c([nH]c1=S)CCCC2	-7	-3%	-2	17%	32µM*	-48
CS(=O)(=O)Nc1ccc(-c2csc(NC3CC3)n2)cc1	/	/	6	/	10µM*	/
COC(=O)COc1ccc(/C=N/NC(=O)c2ccc(N(Cc3ccccc3)S(C)(=O)=O)cc2)cc1	-5	32µM*	-8	?	12%	-4
Cc1ccc(OCc2ccc(-c3nc(C#N)c(NCc4cccnc4)o3)o2)cc1	/	35µM*	-3	/	-4%	/
CC(=O)Oc1ccccc1C1C[C@]2(C)CC(=O)NC2N1C(C)=O (stereo partly drawn)	-107*	-1%	-4	3%	-8%	2
CCc1cc2c(CN3CCN(CCO)CC3)cc(=O)oc2cc1O	-1	14µM*	5	?	8%	7
COc1ccc(CNC[C@H]2Cn3c(-c4ccc(Cl)cc4)cnc3CO2)cc1	/	/	/	/	45µM*	/
COc1cc(SC)ccc1C(=O)Oc1ccc(C(C)(C)C)cc1	/	/	14	/	-28%	/
O=C(c1cccs1)N1CCC(Cc2nc(-c3ccncc3)n[nH]2)CC1	/	/	/	/	12%	/
COc1ccc(CCN2CCCC(CN(C)Cc3cccc(OC)c3)C2)cc1 (stereo not drawn)	-74*	/	-1	-6%	?	-25
O=C(Nc1cccc(F)c1)c1nc2ccccc2nc1N1CCOCC1	/	/	-1	/	12%	/
O=C(CSc1nnc(-c2cccc([S+](=O)([O-])NC3CCCC3)c2)n1-c1ccccc1)Nc1ccc(C(=O)O)cc1	/	/	8	/	/	/
O=C1c2cccc3cccc(c23)C(=O)N1CC1CCN(CC(O)COCc2ccc3c(c2)OCO3)CC1 (stereo not drawn)	-11	28µM*	-8	-3%	?	35
N#Cc1nc(-c2cccc3ccccc23)oc1NCc1ccc2c(c1)OCO2	/	/	0	/	32µM*	/
N=c1c2c(-c3ccccc3)c(-c3ccccc3)n(Cc3ccco3)c2ncn1Cc1ccccc1	-25	-3%	-5	?	33%	-18
CN(C)C1=NC[C@H](Cc2ccccc2)N1CCCCc1ccccc1	-92*	-1%	-15	-16%	-12%	20
O=[S+]([O-])(c1ccccc1)N1CC2(CCCCN2CC2CC2)Cc2ccccc21 (stereo not drawn)	/	/	/	/	8%[6.33 µM]	/
CCOC(=O)c1ccccc1NC(=O)c1ccccc1NS(C)(=O)=O	-2	35µM*	1	3%	0%	3
Cc1ccc(C(CNC(=O)c2cc(=O)c3ccc(Br)cc3o2)N2CCC(C)CC2)o1 (stereo not drawn)	/	/	2	/	-2%	/
COc1ccc2[nH]c(C)c(C(=O)CN3CCC(C(N)=O)CC3)c2c1	/	/	-12	/	?	/
Fc1ccc(/C=N/Nc2ccc3ccccc3c2)c(F)c1	/	/	24	/	2.5µM*	/
O=C(NC[C@H]1O[C@@H](CO)[C@@H](O)[C@H]1N1CCN(c2ccccn2)CC1)c1ccccc1	/	/	/	/	2%	/
COc1ccc(C(=O)C2CCCN(Cc3cc(C)c(O)c(C)c3)C2)c(OC)c1 (stereo not drawn)	1	-4%	-7	0%	4%	9
O=C(OCC(=O)c1c[nH]c2ccccc12)c1cc2ccccc2cc1O	-6	20µM*	-2	-2%	?	2
Cc1ccc(C(=O)Nc2sccc2C#N)s1	/	/	16	/	50µM*	/
SMILES	KCNH2 3.1 block	ClpP mod	LDHA inh	Chronic BCR inh	ALOX12 inh	KCNH2 WT inh
CCOc1ccc(C(=O)O)cc1OC	8	-12%	-12	0%	0%	8
Cc1ccc(-c2c3c(=O)n(C)c(=O)n(C)c3cn2-c2cc(C)ccc2O)cc1	/	3.5µM*	-2	/	-8%	/
COc1ccc(CN2CCCC(C(=O)N3CCc4ccccc4C3)C2)cc1OC (stereo not drawn)	-4	-4%	-21	-3%	0.71µM*!	18
Cc1ccccc1OCC(O)CN1CCC(C)CC1 (stereo not drawn)	-80*	/	0	-6%	2%	11
O=C(OCC(=O)N1CCCCCC1)c1ccc(S(=O)(=O)NCc2ccco2)cc1	/	/	2	/	17%	/
CCOC(=O)C(C)Sc1ncnc2c1c(-c1ccccc1)cn2-c1ccc(OC)cc1 (stereo not drawn)	0	25µM*	2	6%	-7%	19
COc1ccccc1N1CCN([C@@H]2[C@H](O)[C@H](CO)O[C@@H]2CNC(C)=O)CC1	/	/	/	/	-10%	/
c1ccc(CCCN2CC[C@H](c3nc4ccccc4s3)C2)cc1	/	/	/	/	-19%[176 µM]	/
Cc1nnc(NC(=O)c2csc(NC3CCCC3)n2)s1	/	/	-1	/	6%	/
COc1ccc(-c2oc3ncn4nc(COc5ccccc5)nc4c3c2-c2ccc(OC)cc2)cc1	3	-44%	-1	6%	0%	21
CCOC(=O)C1=C(C)NC(=S)NC1c1ccc(-c2ccc(Cl)cc2)o1 (stereo not drawn)	0	-8%	-3	?	32µM*	0
CCCCCN1CCN(c2nc3c(c(=O)[nH]c(=O)n3C)n2Cc2ccc(Br)cc2)CC1	/	/	-3	/	?	/
Cc1cccc(OC[C@H]2C[C@@H](NC(=O)c3ccc(C#N)cc3)[C@H](O)[C@@H]2O)n1	/	/	/	/	25µM*	/
O=c1cc(-c2ccc(O)c(O)c2)oc2c1ccc1ccccc12	1	0%	-1	?	0.35µM*	0
COc1ccc2c(c1)CCC1C2=NN(/C(C)=C\C(C)=O)C1c1ccc(F)cc1 (stereo not drawn)	6	-10%	10	?	?	/
Clc1ccc(SCCOCCN2CCCCCC2)cc1	?	-2%	-13	1%	0.56µM*	26
c1ccc(-c2oc3ncnc(NCCCn4ccnc4)c3c2-c2ccccc2)cc1	-33	?	-3	-14%	/	12
CCN1CCN(c2oc(-c3ccccc3F)nc2C#N)CC1	/	/	-31*	/	?	/
